35 compounds from PubChem BioAssay (NCATS) can be followed below.

Inconclusive results are not listed. A call without a number means that no potency is given here. Activity calls are given as the source filed them. Calls come from the whole dose curve; as a rule, active = well fitted inhibition curve with a large enough effect; inconclusive = small, poorly fitted or top-dose-only effect; inactive = no such curve, though single readings can be large or run the other way.
Potency is the fitted concentration of half-maximal effect.

Sequence of Papain (Carica papaya) (P00784 whole entry, looked up): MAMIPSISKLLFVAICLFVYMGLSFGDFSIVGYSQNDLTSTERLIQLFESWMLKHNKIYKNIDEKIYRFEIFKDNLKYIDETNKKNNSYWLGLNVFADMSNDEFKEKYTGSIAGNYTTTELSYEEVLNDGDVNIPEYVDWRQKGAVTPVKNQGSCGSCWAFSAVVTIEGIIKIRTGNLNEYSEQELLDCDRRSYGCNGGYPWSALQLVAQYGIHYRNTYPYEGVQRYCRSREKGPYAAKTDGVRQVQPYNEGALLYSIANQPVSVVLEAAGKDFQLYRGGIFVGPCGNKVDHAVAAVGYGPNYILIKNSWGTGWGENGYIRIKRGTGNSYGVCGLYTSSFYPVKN

The experiment has as its target Papain (Carica papaya) (UniProt P00784). The experiment is described as follows: Primary qHTS assay for inhibitors of the protease papain (AID 1645873).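 Note: papain turnover of Z-FR-AMC read as the AMC fluorescence gain over 10 min.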 Particulars: papain Z-FR-AMC cleavage, AMC fluorescence; series mostly up to 49.8 µM.
As for `COc1ccc(/C=C/c2nc(NCCCN(C)C)c3ccccc3n2)cc1`, the Potency was 28.2 µM (active).

Regarding `N#C/C(=C\c1ccc(-c2cc(Cl)ccc2Cl)o1)C(=O)Nc1cccc2ncccc12`, the Potency entry is “inactive”.

Turning to `Nc1nc(Nc2ccccc2)nc2c1ncn2[C@@H]1O[C@H](CO)[C@@H](O)[C@H]1O`, the Potency entry is “inactive”.

Consider `C[N+]1(C)CCC(OC(=O)C(c2ccccc2)c2ccccc2)CC1`, for which the Potency result is “inactive”.

With `S=C(S)OC1CC2CC1C1CCCC21` (stereo not given), the Potency entry was “inactive”.

On to `C=CC(C)=C[C@@]1(C)SC(=O)C(C)=C1O`, for which the Potency result is “inactive”.

In the case of `CC(C)NC[C@@H](O)c1ccc(O)c(O)c1`, the Potency result was “inactive”.

As to `CNc1ncnc2c1ncn2[C@@H]1O[C@H](CO)[C@@H](O)[C@H]1O`, the Potency entry was “inactive”.

`Oc1ccc(C2CNCc3sccc32)cc1O` (stereo not given): the Potency result was “inactive”.

On to `COCCOc1cc2nc[nH]c(=O)c2cc1OCCOC`, for which the Potency entry was “inactive”.

For the compound `Cc1cc2c(cc1Cl)N(C(=O)Nc1ccc(Oc3cccnc3C)nc1)CC2`, the Potency result was “inactive”.

In the case of `Nc1ncnc2c1ncn2[C@@H]1O[C@H](COP(=O)(O)CP(=O)(O)OP(=O)(O)O)[C@@H](O)[C@H]1O`, the Potency result was “inactive”.

`CC12C(=O)OC(=O)C1(C)C1CCC2O1` (stereo not given): the Potency result was “inactive”.

`CC(C)(NS(=O)(=O)c1ccc(Oc2ccc(F)cc2)cc1)C(=O)NO`: the Potency result is “inactive”.

Take `CC(=O)N[C@H](C(=O)O)C(C)(C)SN=O`: the Potency entry is “inactive”.

With `Clc1ccc(N2CCN(Cc3cc4ccccn4n3)CC2)cc1`, the Potency entry is “inactive”.

In the case of `NC(CCCP(=O)(O)O)C(=O)O` (stereo not given), the Potency entry is “inactive”.

For the compound `Cc1cn([C@H]2CC(N=[N+]=[N-])[C@@H](CO)O2)c(=O)[nH]c1=O` (stereo not given in full), the Potency result is “inactive”.

For `O=C(/C=C/c1ccc(O)c(O)c1)OCCc1ccccc1`, the Potency result is “inactive”.

Consider `C[C@@H](CN1CCC(Cc2ccccc2)CC1)[C@@H](O)c1ccc(O)cc1`, for which the Potency entry is “inactive”.

On to `CSc1nc(N)c2ncn([C@@H]3O[C@H](COP(=O)(O)OP(=O)(O)OP(=O)(O)O)[C@@H](O)[C@H]3O)c2n1`, for which the Potency entry was “inactive”.

For `NO`, the Potency entry is “inactive”.

Consider `C=CC(N)CCC(=O)O` (stereo not given), for which the Potency result was “inactive”.

For `COc1ccc(/C=C2\COc3ccc(C)cc3C2=O)cc1O`, the Potency result is “inactive”.

Take `O=C(O)CCCC[C@@H]1CCSS1`: the Potency entry is “inactive”.

On to `c1cnc2c(c1)ccc1cccnc12`, for which the Potency is 15.8 µM (active).

Consider `COc1ccccc1CN[C@@H]1CCCN[C@@H]1c1ccccc1`, for which the Potency entry was “inactive”.

Take `O=C(O)c1cc(=O)c2c(Cl)cc(Cl)cc2[nH]1`: the Potency result is “inactive”.

Turning to `O=C1NC(=O)c2c1c(-c1ccccc1)cc1[nH]c3ccc(O)cc3c21`, the Potency entry is “inactive”.

As for `Nc1nc(OCC2CCCCC2)c2[nH]cnc2n1`, the Potency entry was “inactive”.

As for `CC(C)c1cccc(C(C)C)c1N1C(=O)c2ccc(O)cc2C1=O`, the Potency entry is “inactive”.

`Nc1ccn([C@H]2O[C@H](CO)[C@@H](O)C2(F)F)c(=O)n1`: the Potency result is “inactive”.

In the case of `Nc1ncnc2c1ncn2[C@@H]1O[C@H](COP(=O)(O)OP(=O)(O)OP(=O)(O)OP(=O)(O)OC[C@@H]2O[C@H](n3cnc4c(N)ncnc43)[C@@H](O)[C@H]2O)[C@@H](O)[C@H]1O`, the Potency result was “inactive”.

Turning to `Cc1ccc(S(=O)(=O)/C=C/C#N)cc1`, the Potency entry was “inactive”.

Regarding `CC(C)(C)c1ccc(S(=O)(=O)/C=C/C#N)cc1`, the Potency entry was “inactive”.
